High-throughput results deposited in PubChem by National Center for Advancing Translational Sciences (NCATS).
BAZ2B inh: blocks human BAZ2B; AlphaScreen BAZ2B-H3K14Ac peptide displacement; hit rate 4.4% among 360,000; Q9UIF8; Potency, µM (titrated, usually from 114 µM), inactives show at the top dose activity change, negative = inhibition, most hits filed as inhibitors; note: potency is the fitted concentration of half-maximal effect; % is set by controls: 0 for no effect and ±100 for the full control effect; nearly all actives have a fitted effect of over 60% in size
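BAZ2B (50 nM) with biotin-H3(5-23)K14Ac peptide (50 nM) in PBS pH 7.4, 0.01% Tween-20, preformed 30 min, then compound 30 min at room temperature; top concentration 110uM. AlphaScreen streptavidin donor/nickel chelate acceptor beads (10 ug/mL final), 20 min dark, signal read.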
PI5P4Ka inh: PI5P4K alpha (human) kinase inhibition; P48426; hit rate 1.2% among 330,000; PI5P4Kalpha enzyme, ADP-Glo luminescence, 60 min; stronger effect = lower value; AID 652105; max response, %; active = max response of -50% or lower; inconclusive = between -30% and -50%; inactive = -30% or higher; note: value at the top dose of about 77 µM; % is set by controls: 0 for no effect and ±100 for the full control effect
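Human PI5P4Kalpha with substrate in 0.038 M HEPES pH 7.4, 0.28 mM EGTA, 0.1% CHAPS, 5% DMSO; reaction started with 5 microM ATP (final), 60 min at room temperature. ADP formed read by ADP-Glo luminescence.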
JMJD2A Tudor: blocks the human JMJD2A Tudor domain; AlphaScreen JMJD2A-Tudor / H3K4me3 peptide binding; Potency, µM (titrated, usually from 114 µM), inactives show at the highest dose activity change, negative = inhibition, hits mostly inhibitors; hit rate 4.4% among 390,000; note: potency is the fitted concentration of half-maximal effect; % is set by controls: 0 for no effect and ±100 for the full control effect; nearly all actives have a fitted effect of over 50% in size
Target sequence (O75164 whole entry, looked up, the tested form may be a part): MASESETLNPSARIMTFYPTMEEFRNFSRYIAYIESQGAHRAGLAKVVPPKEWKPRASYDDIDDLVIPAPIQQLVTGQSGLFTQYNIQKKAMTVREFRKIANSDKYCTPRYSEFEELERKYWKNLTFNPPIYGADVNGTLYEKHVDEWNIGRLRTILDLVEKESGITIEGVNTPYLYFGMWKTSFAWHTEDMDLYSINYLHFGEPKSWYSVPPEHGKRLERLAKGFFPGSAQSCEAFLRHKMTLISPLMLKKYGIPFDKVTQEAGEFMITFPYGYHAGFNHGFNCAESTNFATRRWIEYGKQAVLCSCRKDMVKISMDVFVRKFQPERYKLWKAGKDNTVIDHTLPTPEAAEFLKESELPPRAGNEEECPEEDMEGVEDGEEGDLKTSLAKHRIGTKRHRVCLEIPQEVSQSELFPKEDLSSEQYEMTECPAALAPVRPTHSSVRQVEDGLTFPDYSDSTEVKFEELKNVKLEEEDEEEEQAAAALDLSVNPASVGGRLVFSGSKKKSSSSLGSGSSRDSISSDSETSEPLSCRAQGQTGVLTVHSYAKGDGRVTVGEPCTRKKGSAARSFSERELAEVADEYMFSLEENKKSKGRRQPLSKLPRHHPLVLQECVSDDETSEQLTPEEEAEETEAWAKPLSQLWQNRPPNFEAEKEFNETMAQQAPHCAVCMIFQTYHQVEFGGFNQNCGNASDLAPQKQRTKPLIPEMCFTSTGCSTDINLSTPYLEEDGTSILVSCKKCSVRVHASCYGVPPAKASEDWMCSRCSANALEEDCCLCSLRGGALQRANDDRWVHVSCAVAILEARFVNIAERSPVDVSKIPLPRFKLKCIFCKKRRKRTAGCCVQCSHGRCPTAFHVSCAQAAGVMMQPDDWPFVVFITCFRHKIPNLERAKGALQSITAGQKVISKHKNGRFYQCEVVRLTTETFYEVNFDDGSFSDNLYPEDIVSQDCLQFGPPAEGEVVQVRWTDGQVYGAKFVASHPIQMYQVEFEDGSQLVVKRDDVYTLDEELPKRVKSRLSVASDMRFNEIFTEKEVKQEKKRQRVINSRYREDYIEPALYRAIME
HP1b binding inh: inhibitors of HP1-beta chromodomain binding to methylated histone tails. P83916. AlphaScreen HP1-beta / biotin-H3K9me3 peptide binding. Potency, µM (series often up to 114 µM), inactives show top-dose activity change, negative = inhibition, most hits filed as inhibitors. hit rate 0.56% among 390,000; note: potency is the fitted concentration of half-maximal effect; nearly all actives have a fitted effect of over 70% in size
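Compound inhibition of the preformed complex between 50 nM HP1-beta and 50 nM biotinylated H3K9me3 peptide was read by AlphaScreen. Buffer was PBS pH 7.4 with 0.01% Tween-20. Incubations ran 30 min at room temperature, with 10 ug/mL donor/acceptor beads.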
PLK1 PBD inh: inhibitors of human PLK1 polo-box domain binding | hit rate 2.8% among 360,000 | Plk1 PBD binding of FITC phosphopeptide, fluorescence polarization | Potency, µM, for inactives: max response, negative = inhibition, usual class: inhibitors | P53350; note: potency is the fitted concentration of half-maximal effect; series mostly up to about 57 µM; % is set by controls: 0 for no effect and ±100 for the full control effect; nearly all actives have a fitted effect of over 65% in size
G9a block: inhibitors of human histone lysine methyltransferase G9a. Q96KQ7. G9a H3K9 monomethylation, AlphaScreen, 2 h. Potency, µM (titrated, usually from 102 µM), for the others: at the top dose activity, negative = inhibition, usual class: inhibitors. hit rate 8.8% among 350,000. AID 504332; note: potency is the fitted concentration of half-maximal effect; % is set by controls: 0 for no effect and ±100 for the full control effect; nearly all actives have a fitted effect of over 75% in size
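Enzyme 20 nM + cpd, 15 min RT; add b-H3K9 pep 500 nM / SAM 20 uM; 2 h RT; anti-H3K9me1 Ab 0.5 ug/mL + SA donor / anti-rabbit acceptor beads 20 ug/mL each, 10 min; AlphaScreen read.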
Starred values were filed as active, the others as inactive; ? = inconclusive; / = no result given; [ ] = another dose, or the depositor's remark. Most compounds without a hit are left out; they make up all but 12% or so of the library. Unless noted, calls come from the whole dose curve; as a rule, active = well fitted curve in the direction sought with a large enough effect; inconclusive = small, poorly fitted or top-dose-only effect, or another doubt; inactive = no such curve, though single readings can be large; an effect the other way counts as inactive or inconclusive.

SMILES	BAZ2B inh	PI5P4Ka inh	JMJD2A Tudor	HP1b binding inh	PLK1 PBD inh	G9a block
O=C(COc1ncnc2ccccc12)N1CCN(S(=O)(=O)c2ccc(Cl)cc2)CC1	0%	-12	?	-9%	30µM*	-10%[59 µM]
COc1ccc(CN2CCN(CCCCOc3ccc(Cl)cc3)CC2)c(OC)c1OC	18µM*	5	6.3µM*	?	-8%	14µM*
COc1cc(/C=C2/SC(=S)N(CCC(=O)Nc3ccc(C(=O)O)cc3)C2=O)cc(OC)c1OC	?	2	?	6%	?	/
CCOC(=O)c1c(NC(=O)CSc2cn(CCNC(=O)c3c(F)cccc3F)c3ccccc23)sc2c1CCCC2	-26%	/	-19%	22%	/	4%[59 µM]
CN(O)/C=c1/ccc2c(n1)C(=O)C=CC=2	7.9µM*	-12	20µM*	15%	-5%	10µM*
CCN(c1ccccc1)S(=O)(=O)c1ccc2[nH]cc(C(=O)NCc3ccc(C)cc3)c(=O)c2c1	-12%	/	56µM*	13%	/	-14%[59 µM]
O=C(CSc1ncnc2sccc12)NCc1ccc2c(c1)OCO2	5%	?	-12%	32%	-5%	-3%[12.7 µM]
CCN(C(=O)CSc1nc2ccccc2n1Cc1ccccc1C#N)c1ccccc1	?	/	-15%	-15%	/	-12%[59 µM]
O=C(O)c1ccccc1NS(=O)(=O)c1cccc2cccnc12	-32%	-6	20µM*	-4%	-8%	?
COc1ccccc1CNC(=O)c1cc2cccc3c2n1CCS3	-4%	/	-12%	15%	/	-2%[59 µM]
COc1cccc(N=Cc2c[nH][nH]c2=O)c1	-9%	-8	56µM*	-11%	27µM*	/
Nc1ncnc2c1ncn2C1CCCC(CO)O1 (stereo not given)	/	0	-6%	23%[57 µM]	1%	/
O=C(CCc1ccccc1)NNC(=S)NCCc1ccccc1	-10%	0	-16%	?	-13%	-11%
Cc1cc(OC(=O)c2c(C)cc(OC(=O)c3c(C)cc(O)cc3O)cc2O)cc(O)c1C(=O)O	/	?	-20%	24%	30µM*	/
O=C(O)C1CCCN1S(=O)(=O)c1cccc(S(=O)(=O)N2CCCC2C(=O)O)c1 (stereo not given)	-8%	-5	-13%	65%	0%	3.2µM*
CCOC(=O)c1c(NC(=O)COc2ccc3ccc(=O)oc3c2)sc(C(=O)N(C)C)c1C	3%	2	-18%	34%	0%	-2%[12.7 µM]
O=C(NCc1ccccc1Cl)c1cnc(N2CCCCC2)c2ccccc12	20%	/	18%	32%[57 µM]	/	39%[59 µM]
O=C(COc1ccc([N+](=O)[O-])cc1)Nc1nc2c(s1)CCCC2	-10%	/	-16%	22%	/	-27%[59 µM]
Cc1ccc2oc(=O)n(CC(=O)O)c2c1	-2%	-2	-30%	34%	27µM*	-41%
COC(=O)C1=C(O)/C(=C\c2cc(C)n(-c3ccccc3C)c2C)N=C1C	79µM*	/	-29%	3%	-8%	20µM*
COc1ccc(OCC(=O)N2CCN(C(=O)c3cc(OC)c(OC)c(OC)c3)CC2)cc1	2%	/	-21%	42%	/	-38%[59 µM]
COc1ccc(CC(=O)Nc2nccs2)cc1S(=O)(=O)N1CCOCC1	/	3	-2%	17%	0%	/
COc1cc(OC)cc(-c2sc3ccc(OC)cc3c2-c2ccc(OCCN3CCCCC3)cc2)c1	/	18	20µM*	-32%	-14%	/
COc1cc(Br)cc(/C=N/NC(=O)Cc2ccccc2)c1O	/	-4	-16%	36%	-4%	/
Cc1ccc(Nc2ccc(S(=O)(=O)N3CCOCC3)cc2[N+](=O)[O-])c(C)c1	10µM*	-1	?	?	3%	35µM*
SMILES	BAZ2B inh	PI5P4Ka inh	JMJD2A Tudor	HP1b binding inh	PLK1 PBD inh	G9a block
Cn1nccc1C(=O)Nc1ccc2c(c1)OCCO2	0%	-28	-12%	4%	?	2%
O=[N+]([O-])c1ccc(Cl)c(/C=N/N2CCN(Cc3ccccc3)CC2)c1	10µM*	2	5%	29%	3%	40µM*
Cc1ccc(NC2=NCC(=O)N2Cc2cccs2)cc1C	79µM*	2	-8%	61%	?	-50%
CC(C)c1cc(-c2n[nH]c(=S)n2Cc2ccccc2)cs1	-12%	/	-27%	0%	-12%	?
CN1CCc2cc(Cl)c(O)cc2C(c2ccccc2)C1 (stereo not given)	/	/	/	/	/	29%[12.7 µM]
COc1ccc2c(c1)c(=O)c(C(=O)c1ccc(C)cc1)cn2Cc1ccccc1F	-28%	/	-28%	16%	/	-5%[59 µM]
CN(Cc1ccccc1)C(=O)c1ccc2c(c1)N(Cc1ccc(Cl)cc1)C(=O)c1ccccc1S2=O (stereo not given)	-22%	/	-8%	20%	/	-49%[59 µM]
C[C@H]1CN([C@@H](C)CO)C(=O)CCCn2nncc2CO[C@H]1CN(C)S(=O)(=O)c1cccc(C#N)c1	/	-7	/	/	-3%	/
O=C(CN(C1CCCCC1)S(=O)(=O)c1ccc(F)cc1)NCC1CCCO1 (stereo not given)	/	-13	25µM*	?	30µM*	/
Cc1ccc2oc(-c3ccc(NC(=O)c4oc5ccc(Cl)cc5c4C)cc3)nc2c1	1%	/	1%	22%	/	4%[59 µM]
O=C1CCN(CCc2ccccc2)CCN1C(CSc1ccc(Br)cc1)Cc1ccccc1 (stereo not given)	/	/	-36%	14%	/	/
COc1ccc(-c2nc3cnc(N4CCN(C)CC4)nc3n(Cc3ccc(F)cc3)c2=O)cc1	/	/	/	/	/	20%[0.501 µM]
CN(CCCNC(=O)c1ccc(N2CCCC2=O)cc1)c1ccccc1	-34%	0	?	11%	-4%	10µM*
COc1ccc2c(c1)c(-c1csc(N)n1)c(C)n2C	79µM*	4	-55%	-13%	-11%	7%[0.501 µM]
COc1cc(C(=O)NCC(c2ccco2)N2CCc3ccccc32)cc(OC)c1OC (stereo not given)	79µM*	-1	?	-26%	5%	50µM*
COc1ccc(Cl)cc1NC(=O)c1c(NCc2cccnc2)sc2c1CCC(C)C2 (stereo not given)	-16%	/	?	?	/	?
CCc1cccc(C)c1NC(=O)Cn1ccn(Cc2ccc(Cl)cc2)c(=O)c1=O	-1%	/	-20%	-1%	/	-4%[59 µM]
CC1CCCN(Cc2cn3c(-c4cccc(Br)c4)nnc3s2)C1 (stereo not given)	4%	/	-13%	17%[57 µM]	/	5%[59 µM]
Cc1nnc(NC(=O)c2ccc3c(c2)NC(=O)CS3)s1	-6%	-5	-16%	13%	-14%	-3%[12.7 µM]
Cc1ccc(NC(=S)Nc2ccc3cn[nH]c3c2)c(C)c1	-30%	-4	-11%	-11%	-10%	?
CCOc1cc(/C=C/C(=O)O)ccc1OCCO	-13%	-22	35µM*	4%	27µM*	8%
